Activity calls are given as the source filed them. The calls were made as follows: active = hit-call score of the fitted dose curve at least 0.9, where 1 is the maximum; inactive = score below 0.9.
read-out: Alkaline Phosphatase, Placental (ALPP) gene, ALPP (gene 250); test: LTEA_HepaRG_ALPP: Life Technologies and Expression Analysis (LTEA) Assay for Alkaline Phosphatase, Placental (ALPP) gene using HepaRG (AID 2283468); conditions: mRNA level, 48 h; actives raise or lower the signal;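 as to AC50: ALPP transcript by TaqMan qRT-PCR normalized to ACTB GAPDH and POLR2A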
Method: LTEA_HepaRG is a cell based, multiplexed-readout assay that uses HepaRG, a human liver cell line, with measurements taken at 48 hours after chemical dosing on a 96-well plate.LTEA_HepaRG_ALPP is one of 102 assay component(s) measured in the LTEA HepaRG cell culture assay. It is a marker of Cell proliferation, survival, death.Data from the assay component LTEA_HepaRG_ALPP was analyzed into 1 endpoint. This assay endpoint, LTEA_HepaRG_ALPP, was analyzed with bidirectional fitting relative to DMSO as the negative control and baseline of activity. Using a type of inducible reporter, measures of mRNA induction for gain or loss-of-signal activity can be used to understand regulation of transcription factor activity. To generalize the intended target to other relatable targets, this assay endpoint is annotated to the phosphatase intended target family, where the subfamily is Cell proliferation, survival, death.
A total of 1060 chemcials from the ToxCast library were tested in eight-point concentration-response experiments. Cell culture and cytotoxicity assays were conducted at Thermo Fisher Scientific's Custom Services facility (Madison, WI). A single lot of human HepaRG cells (Thermo Fisher Scientific, Frederick, MD) was used for the cell culture experiments. 96-well format collagen type I coated plates of human HepaRG cells were prepared using established methods. Briefly, cryopreserved HepaRG cells were thawed, plated at a density of approximately 100,000 cells/well in HepaRG Thaw, Plate, and General Purpose media (HPRG770, Thermo Fisher Scientific), and incubated for 48 hours. 0.5% DMSO was selected as vehicle control to balance the requisite need of DMSO in HepaRG cultures to maintain differentiation (for example, baseline metabolism, proportions of hepatocytes vs. cholangiocytes), while enabling further hepatic receptor pathway activation (for example, PXR and CAR) in response to chemical exposure. 48 hours after plating, the culture medium was replaced with HepaRG Serum-Free Incudtion Media. Cells were exposed to each test chemical in duplicate and maintained in CO2 incubators for another 48 hours. Chemical plates were thawed to room temperature and 200x concentrations of treatment groups were prepared. 8-point conentration-reponse curves were made with the highest exposure at 100 uM, followed by half-log dilutions, all in 0.5% DMSO. Each test plate contained variouse controls, induction positive controls (1mM phenobarbital), cytotoxicity positive controls ([…] aflatoxin B1), vehicle controls (0.5% DMSO), and total lysis controls (0.5% DMSO). Cell morphology images were taken using an Essen IncuCyte FLR automated microscope, with six 96-well plates imaged in about 24 minutes. Images were captured and exported and JPEG files. Spent culture media was transfered to black-well plates for the LDH assay, and remaining media was sorted at -80 C for later use. Cells were treated with RLT buffer and frozen until shipped for gene expression analysis. Total RNA was isolated from the cell suspension in 75 uL of Buffer RLT (Qiagen, Germantown, MD 20874) by Quintiles/Expression Analysis (Durham, NC) using a custom isolation procedure. Total RNA from each plate well was transferred to a preamplification plate. Fluidigm's 96.96 Dynamic ArrayTM (Fluidigm, Amsterdam, the Netherlands) technology was used for gene expression analyses by quantitative reverse transcription polymerase chain reaction (qRT-PCR, performed by Quintiles/Expression Analysis, Durham, NC)89. Standard TaqManTM Assays (Applied Biosystems/ThermoFisher Scientific, Foster City, CA) were used to assess the expression of 93 genes selected based on their selectivity and sensitivity to important hepatic receptors known to be modulated by environmental chemicals; importance in human hepatocyte functionality; and hepatotoxicity. […]

outcome, inactive:
COCC(C)OCC(C)OCC(C)O (stereo not given)
CC(C)(c1cc(Br)c(O)c(Br)c1)c1cc(Br)c(O)c(Br)c1
Cc1ccc2oc(CN(Cc3ccccc3)C(=O)Nc3c(F)cc(F)cc3F)c(-c3ccc(Cl)cc3)c2c1
O=c1c(-c2ccc(O)cc2)coc2cc(O)cc(O)c12
O=CCCCC=O
CC1=CC(=O)/C(=C(/C)O)C(=O)O1
CCCCCc1ccc(N)cc1
CC[C@H](NC(=O)c1cc(F)ccc1NS(=O)(=O)c1cccc2cccnc12)c1ccccc1
O=C(O)c1ccccc1C(=O)OCc1ccccc1
O=C=NCCCCCCN=C=O
Cc1cccc2ccccc12
CCCCCCCC[Si](OCC)(OCC)OCC
Cc1ccc(C(C)C)cc1
CCCOC(=O)c1cc(O)c(O)c(O)c1
CCCCCCCCCCCO
CC/C(=C(/CC)c1ccc(O)cc1)c1ccc(O)cc1
CCCCCCCCCCCCO
Oc1ccc2ccccc2c1
O=C(OCCCCCCOC(=O)c1ccccc1)c1ccccc1
CC(C)(C)c1cc(/C=C2\SC(N)=NC2=O)cc(C(C)(C)C)c1O
CCO[Si](CCCNC(N)=O)(OCC)OCC
Oc1ccccc1
O=C1c2ccccc2C(=O)N1CCc1noc(-c2ccc(CN3CCCCCC3)s2)n1
c1ccc2ccccc2c1
CCCCCCCCOc1ccc(C(=O)c2ccccc2)c(O)c1

AC50, active:
CC(C)(C)c1csc(-c2cc3cc(OCc4ccccc4CC(=O)O)ccc3o2)n1 24.4 µM
COc1cc(C(=O)NC2CCN(C)CC2)ccc1Nc1ncc2c(n1)N(C1CCCC1)CC(F)(F)C(=O)N2C 3.13 µM
CO[C@H]1/C=C/O[C@@]2(C)Oc3c(C)c(O)c4c(O)c(c(/C=N/N5CCN(C)CC5)c(O)c4c3C2=O)NC(=O)/C(C)=C\C=C\[C@H](C)[C@H](O)[C@@H](C)[C@@H](O)[C@@H](C)[C@H](OC(C)=O)[C@@H]1C 31.2 µM
O=C(Nc1ccc(Cl)cc1)Nc1ccc(Cl)c(Cl)c1 19.6 µM
c1ccc(C[n+]2cccc3ccccc32)cc1 13 µM
COc1ccc2cc(S(=O)(=O)N[C@H](CC(=O)N[C@H](Cc3ccc(CN4[C@H](C)CCC[C@@H]4C)cc3)C(=O)N(C)C(C)C)c3ccc4c(c3)OCO4)ccc2c1 0.741 µM
CCCCCCCCCCCC[N+](C)(C)C 66.1 µM
COc1cccc([C@H](O)C2CCN(CCc3ccc(F)cc3)CC2)c1OC 9.92 µM
Cc1c2ccccc2c(C)c2c1ccc1ccccc12 39.7 µM
NCc1cccc(C2CCN(C(=O)c3ccc(C#Cc4ccccc4F)o3)CC2)c1 46.2 µM
CCN(Cc1cccnc1)C(=O)c1cccc(Cl)c1[C@]1(C)C(=O)N(Cc2ccc(OC)cc2OC)c2ccc(Cl)cc21 10.1 µM
NC(=O)c1nc(-c2cccc(-c3cc(F)ccc3OCC(F)(F)C(F)(F)F)c2)n[nH]1 3.42 µM
CCCCCCCCOC(=O)c1cc(O)c(O)c(O)c1 11.5 µM
CN1C(=O)N(c2ccccc2Br)Cc2cnc(Nc3ccc4c(c3)OCC(CO)O4)nc21 (stereo not given) 2.93 µM
O=C(O)c1ccccc1-n1cc(C(=O)O)c(=O)c2cc(Nc3c(F)cc(F)cc3Cl)c(Cl)cc21 0.0892 µM
